Experimental data taken from PubChem BioAssay (Tox21).
Several values for one entry are separate records, joined by “and”; a condition that tells them apart may be missing. Equal values may be shown once. Inconclusive results are not listed. A call without a number means that no potency is given here. Some compounds were tested as several samples or in several runs, with calls that do not always agree. Activity calls are given as the source filed them. Unless noted, the call rests on the fitted dose curve.

Legend:
[1] = Nuclear factor erythroid 2-related factor 2/antioxidant responsive element (Nrf2/ARE) small molecule agonists: luciferase reporter gene qHTS assay in human keratinocytes (AID 1919969); further: nearly all actives have a fitted effect of over 35% in size; further: potency means the concentration at half of the fitted maximal effect
[2] = target: KiSS-1 receptor (Homo sapiens) (UniProt Q969F8); assay: Human kisspeptin (KISS1R) small molecule agonists, calcium flux assay in KISS1R-HEK293 cells (AID 1920064; active means well fitted activation curve with a large enough effect in the repeat runs)
Method in brief: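 After overnight (18 h) culture at 37 C/5% CO2, human KISS1R-HEK293 cells received calcium dye for 1 h, then test compound; emission at 540 nm (excitation 480 nm) was tracked for 3 min.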

[3] = G protein-coupled receptor (GPCR) small molecule agonists, calcium flux assay: HEK293 wild type cell line counter screen (AID 1920065)
Method in brief: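 Following 18 h incubation at 37 C/5% CO2, plates got calcium dye for 1 h; compounds, ATP or DMSO were then pinned in and fluorescence followed kinetically (480/540 nm).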

[4] = p53 small molecule agonists, cell-based qHTS assay with human liver microsomes (AID 1963577)
Method in brief: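 Compounds act here after metabolic activation: human liver microsomes and NADPH, both at 0.5 mg/mL final, were co-added to p53RE-bla cells. Incubation ran 16 h at 37 C, followed by LiveBLAzer detection.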

[5] = p53 small molecule agonists, cell-based qHTS assay with human liver microsomes: qHTS cell viability counter screen (AID 1963579); further: nearly all actives have a fitted effect of over 45% in size; further: potency means the concentration at half of the fitted maximal effect
Method in brief: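 Cells carrying the p53 response-element beta-lactamase reporter are treated for 16 h at 37 C with test compounds in the presence of human liver microsomes and NADPH (both 0.5 mg/mL final); ATP-based CellTiter-Glo luminescence then reports viability.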

[6] = p53 small molecule agonists, cell-based qHTS assay with rat liver microsomes: qHTS cell viability counter screen (AID 1963580); further: nearly all actives have a fitted effect of over 45% in size; further: potency means the concentration at half of the fitted maximal effect
Method in brief: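 After the beta-lactamase ratio was read, CellTiter-Glo was added to the same wells and luminescence measured at 30 min; cells had been treated 16 h at 37 C with compounds, rat liver microsomes and NADPH (0.5 mg/mL final each).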

[7] = p53 small molecule agonists, cell-based qHTS assay: qHTS cell viability counter screen (AID 1963581); further: nearly all actives have a fitted effect of over 45% in size; further: potency means the concentration at half of the fitted maximal effect
Method in brief: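 qHTS counter screen: 16 h compound exposure at 37 C of p53RE-bla HCT-116 cells (4,000 per well, seeded 5 h prior), cell viability by ATP luminescence.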

[8] = target: 5-hydroxytryptamine receptor 2A (Homo sapiens) (UniProt P28223); assay: 5-hydroxytryptamine receptor 2A (HTR2A) small molecule antagonists, cell-based qHTS assay (AID 1963586); further: nearly all actives have a fitted effect of over 45% in size; further: potency means the concentration at half of the fitted maximal effect
Method in brief: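 CHO cells stably expressing human HTR2A were plated for 18 h at 37 C, then loaded with calcium dye for 1 h. Compounds were preincubated 5 min at room temperature before DOI (4 nM solution) was added. Kinetic fluorescence was read for 3 min.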

[9] = target: 5-hydroxytryptamine receptor 2A (Homo sapiens) (UniProt P28223); assay: 5-hydroxytryptamine receptor 2A (HTR2A) small molecule agonists, cell-based qHTS assay (AID 1963587); further: nearly all actives have a fitted effect of over 30% in size; further: potency means the concentration at half of the fitted maximal effect
Method in brief: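 CHO cells stably expressing human HTR2A, plated 18 h, loaded with calcium dye 1 h at 37 C. Agonist mode: compounds added and intracellular calcium fluorescence recorded kinetically for 2 min at 1 sec intervals.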

[10] = target: Muscarinic acetylcholine receptor M1 (Homo sapiens) (UniProt P11229); assay: Cholinergic receptor muscarinic 1 (CHRM1) small molecule antagonists, cell-based qHTS assay (AID 1963588); further: nearly all actives have a fitted effect of over 40% in size; further: potency means the concentration at half of the fitted maximal effect
Method in brief: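 Compounds were tested at 15 concentrations in three independent runs. Dye-loaded CHRM1-CHO cells were exposed 5 min at room temperature before stimulation by acetylcholine added at 50nM. Intracellular calcium was read kinetically on FDSS for 3 min.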

[11] = target: Muscarinic acetylcholine receptor M1 (Homo sapiens) (UniProt P11229); assay: Cholinergic receptor muscarinic 1 (CHRM1) small molecule agonists, cell-based qHTS assay (AID 1963589); further: nearly all actives have a fitted effect of over 35% in size; further: potency means the concentration at half of the fitted maximal effect
Method in brief: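 Kinetic fluorescence (1 s intervals) of calcium-sensitive dye in human M1 CHO cells after compound addition; cells pre-incubated 18 h at 37 C/5% CO2 and dye-loaded 1 h.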

[12] = target: Beta-2 adrenergic receptor (Homo sapiens) (UniProt P07550); assay: Adrenergic beta2 receptor (ADRB2) small molecule antagonists, cell-based qHTS assay (AID 1963592); further: nearly all actives have a fitted effect of over 50% in size; further: potency means the concentration at half of the fitted maximal effect
Method in brief: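 Assay format: CHO-ADRB2 cells, 18-20hr seeding at 37C/5% CO2, then compound plus 1nM isoproterenol agonist mix for 0.5hr RT. Homogeneous time-resolved fluorescence cAMP detection after 1hr, expressed as 665/615 nm ratio.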

[13] = target: D(2) dopamine receptor (Homo sapiens) (UniProt P14416); assay: Dopamine D2 receptor (DRD2) small molecule agonists, cell-based qHTS assay (AID 1963594); further: nearly all actives have a fitted effect of over 35% in size; further: potency means the concentration at half of the fitted maximal effect
Method in brief: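 HEK293 cells stably expressing human DRD2, pre-treated with PDE inhibitor Ro20-1724 (0.1 mM final) and compound 10 min at room temperature, then stimulated with NKH477 (200nM […]) for 30 min. cAMP read by HTRF (665/620 nm).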

[14] = target: Gonadotropin-releasing hormone receptor (Homo sapiens) (UniProt P30968); assay: Human gonadotropin-releasing hormone receptor (GnRHR) small molecule agonists, calcium flux assay in GnRHR-HEK293 cells (AID 1920063); further: nearly all actives have a fitted effect of over 35% in size
Method in brief: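 Stable human GnRHR HEK293 line. 18 h plating, then calcium dye for 1 h at 37 C. Agonist-mode compound addition from DMSO stocks; fluorescence monitored 3 min.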

[15] = p53 small molecule agonists, cell-based qHTS assay with rat liver microsomes (AID 1963578)
Method in brief: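 Read-out is beta-lactamase reporter fluorescence (LiveBLAzer, 2 h, room temperature, dark) in p53RE-bla cells treated 16 h at 37 C with compound, rat liver microsomes and NADPH, both 0.5 mg/mL final.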

[16] = p53 small molecule agonists, cell-based qHTS assay (AID 1963582; active means well fitted activation curve with a large enough effect in the signal ratio in the repeat runs, not every such curve was filed as active; the % refers to the signal ratio)
Method in brief: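 Measured: fluorescence from cleaved LiveBLAzer substrate. System: p53RE-bla cells, 16 h compound treatment at 37 C, 2 h substrate step at room temperature.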

[17] = cAMP Responsive Elements (CRE) small molecule agonists, cell-based qHTS assay (AID 1963590)
Method in brief: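 Test agents in DMSO were incubated 3 h at 37 C/5% CO2 with CRE-bla HEK 293T cells seeded 18 h earlier; LiveBLAzer B/G FRET substrate was added and read after 2 h at room temperature.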

[18] = cAMP Responsive Elements (CRE) small molecule antagonists, cell-based qHTS assay (AID 1963591; active means well fitted inhibition curve with a large enough effect in the signal ratio in the repeat runs, not every such curve was filed as active; the % refers to the signal ratio)
Method in brief: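 Reporter line CRE-bla HEK 293T in dialyzed-FBS DMEM; cells preincubated 18 h, treated 3 h with compound plus NKH477 (0.25 uM final); LiveBLAzer FRET, 2 h RT.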

[19] = target: D(2) dopamine receptor (Homo sapiens) (UniProt P14416); assay: Dopamine D2 receptor (DRD2) small molecule antagonists, cell-based qHTS assay (AID 1963595; active means well fitted inhibition curve with a large enough effect in the signal ratio in the repeat runs, with a control signal flat; the % refers to the signal ratio)
Method in brief: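 HTRF cAMP read-out at 665 and 620 nm emission (340 nm excitation). Antagonist mode: compounds were tested against 12 nM quinpirole in DRD2-HEK293 cells, with 200 nM NKH477 raising cAMP and 0.1 mM Ro20-1724 blocking its breakdown.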

[20] = target: Beta-2 adrenergic receptor (Homo sapiens) (UniProt P07550); assay: Adrenergic beta2 receptor (ADRB2) small molecule agonists, cell-based qHTS assay (AID 1963593);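 further: CHO cells stably overexpressing human ADRB2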
Method in brief: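 CHO cells stably over-expressing ADRB2 were plated overnight at 37C, then dosed with compounds plus a stimulation mix containing 100uM IBMX and 25uM Ro-20-1724 for 0.5hr at room temperature. cAMP was measured by HTRF competition, 1hr.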

5-hydroxytryptamine receptor 2A (Homo sapiens), sequence (P28223 whole entry, looked up): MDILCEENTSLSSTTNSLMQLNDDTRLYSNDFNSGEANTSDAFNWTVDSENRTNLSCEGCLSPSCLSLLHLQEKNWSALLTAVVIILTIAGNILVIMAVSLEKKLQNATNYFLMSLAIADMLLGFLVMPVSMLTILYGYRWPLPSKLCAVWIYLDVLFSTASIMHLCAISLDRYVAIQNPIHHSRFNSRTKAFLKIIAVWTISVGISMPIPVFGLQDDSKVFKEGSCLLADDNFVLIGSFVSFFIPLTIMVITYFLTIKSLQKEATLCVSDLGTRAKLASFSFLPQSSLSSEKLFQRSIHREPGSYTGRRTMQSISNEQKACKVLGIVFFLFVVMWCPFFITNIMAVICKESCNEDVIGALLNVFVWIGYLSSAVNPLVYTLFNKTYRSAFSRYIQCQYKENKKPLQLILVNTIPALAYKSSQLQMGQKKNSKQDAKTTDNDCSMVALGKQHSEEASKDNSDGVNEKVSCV
Muscarinic acetylcholine receptor M1 (Homo sapiens), sequence (P11229 whole entry, looked up): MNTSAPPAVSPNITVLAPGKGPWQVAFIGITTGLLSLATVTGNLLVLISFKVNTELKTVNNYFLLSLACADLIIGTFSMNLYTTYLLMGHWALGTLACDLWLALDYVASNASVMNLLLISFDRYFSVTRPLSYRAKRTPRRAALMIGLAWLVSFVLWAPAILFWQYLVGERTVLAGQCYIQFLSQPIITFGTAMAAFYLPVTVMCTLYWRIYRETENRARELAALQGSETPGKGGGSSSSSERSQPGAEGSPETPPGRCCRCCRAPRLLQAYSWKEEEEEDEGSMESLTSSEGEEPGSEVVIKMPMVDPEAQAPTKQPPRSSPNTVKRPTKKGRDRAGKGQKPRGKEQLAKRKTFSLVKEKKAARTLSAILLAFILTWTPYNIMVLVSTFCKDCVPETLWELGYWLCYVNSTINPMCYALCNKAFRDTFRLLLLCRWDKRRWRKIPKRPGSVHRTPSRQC
Beta-2 adrenergic receptor (Homo sapiens), sequence (P07550 whole entry, looked up): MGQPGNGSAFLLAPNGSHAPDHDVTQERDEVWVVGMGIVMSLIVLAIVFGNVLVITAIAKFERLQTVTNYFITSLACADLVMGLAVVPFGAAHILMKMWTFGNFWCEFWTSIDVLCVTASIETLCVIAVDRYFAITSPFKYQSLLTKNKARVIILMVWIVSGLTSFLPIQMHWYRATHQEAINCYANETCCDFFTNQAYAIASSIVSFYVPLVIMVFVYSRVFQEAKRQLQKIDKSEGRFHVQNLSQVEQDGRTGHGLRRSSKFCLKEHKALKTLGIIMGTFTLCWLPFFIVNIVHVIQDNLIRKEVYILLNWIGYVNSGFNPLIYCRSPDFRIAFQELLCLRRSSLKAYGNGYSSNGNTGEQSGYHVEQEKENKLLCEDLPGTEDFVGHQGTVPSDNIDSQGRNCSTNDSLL
KiSS-1 receptor (Homo sapiens), sequence (Q969F8 whole entry, looked up): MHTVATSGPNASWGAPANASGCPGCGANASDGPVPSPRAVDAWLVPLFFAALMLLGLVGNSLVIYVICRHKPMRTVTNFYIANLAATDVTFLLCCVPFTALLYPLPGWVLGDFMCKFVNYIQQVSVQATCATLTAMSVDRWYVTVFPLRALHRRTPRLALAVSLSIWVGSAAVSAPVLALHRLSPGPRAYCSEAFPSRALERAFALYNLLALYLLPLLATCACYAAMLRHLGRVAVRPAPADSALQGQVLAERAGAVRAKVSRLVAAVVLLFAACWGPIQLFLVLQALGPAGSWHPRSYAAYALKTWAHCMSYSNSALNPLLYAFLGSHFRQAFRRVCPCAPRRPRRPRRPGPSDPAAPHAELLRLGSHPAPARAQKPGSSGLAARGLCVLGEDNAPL
D(2) dopamine receptor (Homo sapiens), sequence (P14416 whole entry, looked up): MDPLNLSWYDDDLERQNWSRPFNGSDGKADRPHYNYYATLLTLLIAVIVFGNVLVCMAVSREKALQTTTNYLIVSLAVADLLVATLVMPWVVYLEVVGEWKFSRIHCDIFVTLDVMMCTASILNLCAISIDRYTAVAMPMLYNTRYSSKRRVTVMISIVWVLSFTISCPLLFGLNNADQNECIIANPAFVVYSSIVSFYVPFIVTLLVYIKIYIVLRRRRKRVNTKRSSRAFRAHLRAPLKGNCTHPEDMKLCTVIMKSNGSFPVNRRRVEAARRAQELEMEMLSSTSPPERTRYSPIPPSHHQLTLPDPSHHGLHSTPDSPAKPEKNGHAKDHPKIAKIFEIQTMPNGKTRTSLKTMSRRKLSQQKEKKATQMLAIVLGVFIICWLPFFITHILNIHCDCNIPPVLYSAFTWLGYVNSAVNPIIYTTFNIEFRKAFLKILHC
Gonadotropin-releasing hormone receptor (Homo sapiens), sequence (P30968 whole entry, looked up): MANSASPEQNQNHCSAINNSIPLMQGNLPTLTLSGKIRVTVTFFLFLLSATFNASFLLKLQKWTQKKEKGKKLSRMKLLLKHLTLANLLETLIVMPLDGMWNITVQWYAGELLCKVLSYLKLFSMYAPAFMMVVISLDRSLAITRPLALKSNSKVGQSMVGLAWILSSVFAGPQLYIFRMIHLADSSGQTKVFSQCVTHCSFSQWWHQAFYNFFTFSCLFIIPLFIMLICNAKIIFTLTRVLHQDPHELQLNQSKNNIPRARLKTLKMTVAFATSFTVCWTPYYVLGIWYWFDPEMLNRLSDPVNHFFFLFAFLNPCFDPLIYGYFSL

Row | Compound | Potency [1] | Potency [2] | Potency [3] | Potency [4] | Potency [5] | Potency [6] | Potency [7] | Potency [8] | Potency [9] | Potency [10] | Potency [11] | Potency [12] | Potency [13] | Potency [14] | Potency [15] | Potency [16] | Potency [17] | Potency [18] | Potency [19] | Potency [20]
1 | Cc1ccc([N+](=O)[O-])[c]2c1[O][Hg]2 | 2.66 µM (active) | inactive | inactive | inactive | 15.8 µM (active) | 15.8 µM (active) | 8.9 µM (active) | 7.29 µM (active) | 23.9 µM (active) | inactive | 23.9 µM (active) | 29.8 µM (active) | 32.2 µM (active) |  |  |  |  |  |  | 
2 | NCCCNCCCN |  | inactive | inactive | inactive | inactive | inactive | inactive | inactive | inactive | 38.1 µM (active) | inactive | inactive | inactive | inactive | inactive | inactive | inactive | inactive | inactive | 
3 | CC1COC(Cn2cncn2)(c2ccc(Oc3ccc(Cl)cc3)cc2Cl)O1 (stereo not given) | inactive | inactive | inactive | inactive | inactive | inactive | inactive | inactive | inactive |  | inactive | inactive | inactive |  | inactive |  |  |  | inactive | 
4 | S=C=NCc1ccccc1 | 27.6 µM (active) | inactive | inactive |  |  | inactive | inactive | inactive | inactive | inactive | inactive | inactive | inactive |  | inactive | inactive | inactive | inactive | inactive | 
5 | CCCCNC(=O)OCC#CI | 24.2 µM (active) and 24.3 µM (active) | inactive | inactive | inactive | inactive | inactive | inactive | inactive |  | inactive | inactive | inactive | inactive |  | inactive |  |  |  |  | inactive
6 | Cc1c(COC(=O)[C@@H]2[C@H](/C=C(\Cl)C(F)(F)F)C2(C)C)cccc1-c1ccccc1 | 53.2 µM (active) and 27.2 µM (active) | inactive | inactive | inactive | inactive | inactive |  | inactive | 38 µM (active) and inactive | inactive | inactive |  | inactive |  | inactive |  | inactive | inactive | inactive | inactive
7 | CCc1ccc(C(=O)NN(C(=O)c2cc(C)cc(C)c2)C(C)(C)C)cc1 | inactive |  | inactive |  | inactive | inactive |  | inactive | inactive | 2.98 µM (active) | inactive | inactive | inactive | inactive | inactive |  |  |  | inactive | 
8 | N#CC(C#N)=C(C#N)C#N | inactive | inactive | inactive | inactive | inactive | inactive | inactive |  | inactive | inactive | inactive | inactive | inactive |  | inactive | inactive | inactive | inactive |  | 
